# Measured values reported in PubChem BioAssay (NCATS).
# Records with an inconclusive call do not appear. Entries that show only a call come without a potency. The source made the active and inactive calls. Unless noted, the call rests on the fitted dose curve; in most records, active means well fitted curve in the direction sought with a large enough effect; inconclusive means small, poorly fitted or top-dose-only effect, or another doubt; inactive means no such curve, though single readings can be large; an effect the other way counts as inactive or inconclusive.
# How the values were obtained:
# CP194 = experiment: qHTS profiling for inhibitors of Plasmodium falciparum proliferation (AID 504749); further: nearly all actives have a fitted effect of over 60% in size; further: potency means the concentration at half of the fitted maximal effect; conditions: P. falciparum in erythrocytes, SYBR Green DNA, 72 h; series mostly up to 28.7 µM
# Summary of the method: (§1)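 Fluorescence of SYBR Green-bound parasite DNA, read at 485/535 nm, served as the growth measure. Infected erythrocytes were cultured with compound 72 h; artemisinin (0.29 uM) and DMSO wells defined the normalization range.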
# CP315 = experiment: as above; conditions: P. falciparum in erythrocytes, SYBR Green DNA, 72 h; series mostly up to 28.7 µM
# Summary of the method: as §1
# JCK = experiment: as above; conditions: P. falciparum in erythrocytes, SYBR Green DNA, 72 h; series mostly up to 28.7 µM
# Summary of the method: as §1
# [1] = qHTS Assay for Identification of Small Molecule Antagonists for Thrombopoietin (TPO) Signaling Pathway (AID 918); conditions: TPO-dependent cell signaling reporter, antagonist mode; further: potency means the concentration at half of the fitted maximal effect; nearly all actives have a fitted effect of over 60% in size
# Summary of the method: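 Antagonist mode at EC50 TPO (26 pM) in IL-3-free medium; murine Ba/F3 cells with human TPO receptor and GPIIb-promoter luciferase, 24 hrs at 37 C before luminescent detection.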
# [2] = Cell Viability - NIH 3T3 (AID 541); conditions: NIH 3T3 cell viability, qHTS; activity change, negative = cytotoxicity: at 92.2 µM (top of the series);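 further: cells exposed to compound for 40 hours; nearly all actives have a fitted effect of over 25% in size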
# Summary of the method: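 In this cytotoxicity screen, acute toxicity is scored as an ATP drop measured by CellTiter-Glo in NIH 3T3 fibroblasts following a 40 hr, 37 °C incubation with compound.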
# [3] = Cell Viability - HUV-EC-C (AID 542); conditions: HUV-EC-C endothelial cell viability, qHTS; series mostly up to 92.2 µM;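 further: cells exposed to compound for 40 hours; nearly all actives have a fitted effect of over 35% in size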
# Summary of the method: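 Concentration-dependent ATP loss in HUV-EC-C cells is the measure. Exposure lasts 40 hr at 37 °C; luminescence follows CellTiter-Glo addition, and Hill fits give AC50.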
# [4] = MultiTox-Fluor Cytotoxicity Assay - LYMP1-003 - Dead Cells (AID 961); conditions: LYMP1-003 lymphoblastoid cells, dead-cell protease fluorescence; series mostly up to 92.2 µM;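 further: cells exposed to compound for 16 h at 37 °C; nearly all actives have a fitted effect of over 70% in size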
# Summary of the method: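 LYMP1-003 lymphoblastoid, 2500 cells/well, 5 hr settle then 16 hr cpd at 37 C; MultiTox-Fluor reagent 60 min RT; Ex/Em 485/520 dead-cell signal; norm. DMSO = 0%, 15 uM tetraoctylammonium bromide = 100%; Hill AC50.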
# [5] = MultiTox-Fluor Cytotoxicity Assay - LYMP1-003 - Live Cells (AID 962); conditions: LYMP1-003 lymphoblastoid cells, MultiTox-Fluor live-cell protease fluorescence; series mostly up to 92.2 µM;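 further: cells exposed to compound for 16 hours at 37 °C; cytotoxic hits lower the live-cell protease signal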
# Summary of the method: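 Human lymphoblastoid line LYMP1-003 in complete culture medium, treated 16 hr with titrated compounds. Viable cells quantified via cell-permeant GF-AFC substrate fluorescence; AC50 derived by Hill fitting.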
# [6] = Cell Viability - LYMP1-003 - Assay at 24 hr (AID 963); conditions: LYMP1-003 lymphoblastoid cell viability; series mostly up to 92.2 µM
# Summary of the method: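 The lymphoblastoid line was treated with titrated compounds for 24 hours, and viable cell number estimated from luciferase-based ATP luminescence.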
# [7] = Cell Viability - LYMP2-011 (AID 969); conditions: LYMP2-011 lymphoblastoid cells viability; series mostly up to 92.2 µM; further: nearly all actives have a fitted effect of over 60% in size
# Summary of the method: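 Cells seeded at 2500 per well rest 5 hr before compound addition, then incubate 24 hr at 37 C. CellTiter-Glo reagent is added for 30 min at room temperature before luminescence detection.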
# [8] = Cell Viability - LYMP2-013 (AID 970); conditions: LYMP2-013 lymphoblastoid cells viability; series mostly up to 92.2 µM;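 further: cells exposed to compound for 24 h at 37 °C; nearly all actives have a fitted effect of over 55% in size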
# Summary of the method: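 In complete culture medium, human lymphoblastoid cells were dosed for 24 hr at 37 C, with tetraoctylammonium bromide (6.4pM to 92 uM) as positive control. Viability reflects luciferase-based ATP signal; AC50 derived from concentration-response curves.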
# [9] = Cell Viability - LYMP2-019 (AID 973); conditions: LYMP2-019 lymphoblastoid cell line viability; series mostly up to 92.2 µM;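 further: cells exposed to compound for 24 h at 37 °C; nearly all actives have a fitted effect of over 55% in size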
# Summary of the method: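 AC50 values come from Hill-equation modelling of qHTS concentration-response curves, where viability is measured as luciferase-based ATP luminescence in the lymphoblastoid line after 24 hr compound exposure in complete culture medium.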
# [10] = Cell Viability - LYMP2-023 (AID 975); conditions: LYMP2-023 lymphoblastoid cell viability; series mostly up to 92.2 µM;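 further: cellular ATP measured by luciferase luminescence as viability proxy; cells exposed to compound for 24 hours at 37 °C; nearly all actives have a fitted effect of over 55% in size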
# Summary of the method: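 In this qHTS, ATP-based luciferase luminescence (CellTiter-Glo) is quantified in human lymphoblastoid cells after 24 hr compound treatment at 37 C; tetraoctylammonium bromide serves as positive control. Concentration-response curves are Hill-fitted to give AC50.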
# [11] = Cell Viability - LYMP2-025 (AID 976); conditions: LYMP2-025 lymphoblastoid cell viability; series mostly up to 92.2 µM;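 further: cells exposed to compound for 24 h at 37 °C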
# Summary of the method: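 Luminescent ATP readout after 24 hr treatment of a human lymphoblastoid line (LYMP2-025, 2500 cells/well, 37 C). Reagent developed 30 min at room temperature; AC50 fitted with the Hill equation.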
# [12] = Cell Viability - LYMP2-007 (AID 979); conditions: LYMP2-007 lymphoblastoid cell viability; series mostly up to 92.2 µM;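 further: cells exposed to compound for 24 h before reading; nearly all actives have a fitted effect of over 60% in size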
# Summary of the method: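 Measured via luciferase-based ATP quantitation: lymphoblastoid cells, 24 hr compound exposure at 37 C, AC50 from Hill fits.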
# [13] = Cell Viability - LYMP2-008 (AID 980); conditions: LYMP2-008 lymphoblastoid cell viability, qHTS; series mostly up to 92.2 µM
# Summary of the method: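 Measured: ATP-dependent luminescence, proportional to viable cell number, in human lymphoblastoid cells treated 24 hr with compound in complete culture medium. Values are AC50s from Hill-equation modelling of qHTS titrations.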
# [14] = Cell Viability - LYMP2-014 (AID 983); conditions: LYMP2-014 lymphoblastoid cells, viability qHTS; series mostly up to 92.2 µM;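 further: cells exposed to compound for 24 h at 37 °C; nearly all actives have a fitted effect of over 50% in size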
# Summary of the method: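 Quantitative HTS in lymphoblastoid cells: 24 hr compound exposure, then CellTiter-Glo ATP luminescence. Positive control was tetraoctylammonium bromide, 6.4pM to 92 uM.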
# [15] = Cell Viability - LYMP1-002 - Assay at 40 hr (AID 994); conditions: LYMP1-002 lymphoblastoid cell viability; series mostly up to 92.2 µM; further: nearly all actives have a fitted effect of over 60% in size; further: potency means the concentration at half of the fitted maximal effect
# Summary of the method: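 Concentration-dependent ATP loss after 40 hr treatment at 37 C defined toxicity; AC50 values were obtained by fitting the standard Hill equation.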
# [16] = target: Estrogen receptor (Homo sapiens) (UniProt P03372); experiment: qHTS assay for small molecule antagonists of estrogen receptor alpha signaling (AID 588513; active means well fitted curve in the direction sought with a large enough effect in the signal ratio, with a control signal flat, not every such curve was filed as active; the % refers to the signal ratio); conditions: ER-alpha-UAS-bla HEK293, beta-lactamase ratio, antagonist mode; series mostly up to 76.9 µM
# Chain of Estrogen receptor (Homo sapiens) (P03372 whole entry, looked up): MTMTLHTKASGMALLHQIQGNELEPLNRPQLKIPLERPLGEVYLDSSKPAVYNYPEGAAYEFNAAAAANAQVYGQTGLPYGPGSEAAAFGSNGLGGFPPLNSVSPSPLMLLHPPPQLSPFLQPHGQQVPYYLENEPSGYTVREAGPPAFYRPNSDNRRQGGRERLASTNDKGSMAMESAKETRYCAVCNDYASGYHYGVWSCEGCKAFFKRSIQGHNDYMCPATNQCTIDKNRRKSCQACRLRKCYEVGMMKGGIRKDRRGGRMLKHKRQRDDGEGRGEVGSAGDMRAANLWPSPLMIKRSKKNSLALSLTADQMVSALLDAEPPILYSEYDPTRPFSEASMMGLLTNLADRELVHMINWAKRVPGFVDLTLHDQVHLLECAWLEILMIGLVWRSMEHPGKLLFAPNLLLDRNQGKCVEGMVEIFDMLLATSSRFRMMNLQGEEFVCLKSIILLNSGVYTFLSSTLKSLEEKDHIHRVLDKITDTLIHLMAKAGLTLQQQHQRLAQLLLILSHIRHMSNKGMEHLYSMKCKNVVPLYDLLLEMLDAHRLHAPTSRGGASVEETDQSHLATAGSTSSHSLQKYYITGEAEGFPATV
# Summary of the method: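 Antagonist mode: inhibition of 0.5 nM 17-beta-estradiol-driven beta-lactamase reporter in HEK 293 ER-alpha-UAS-bla cells, 18 h at 37C, CCF4 readout after 2 h at RT. Normalised to estradiol and DMSO; titration fitted to Hill.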
# [17] = target: Estrogen receptor (Homo sapiens) (UniProt P03372); experiment: qHTS assay for small molecule agonists of estrogen receptor alpha signaling (AID 588514; calls by dose curve; further: nearly all actives have a fitted effect of over 70% in size); conditions: ER-alpha-UAS-bla HEK293, beta-lactamase ratio, 18 h; series mostly up to 76.8 µM
# Summary of the method: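 Fluorescence from CCF4 cleavage reports ER-alpha-driven beta-lactamase expression in HEK 293 cells treated 18 hrs at 37 C. Data normalized to 17-beta-estradiol (20 nM) and DMSO, fitted to Hill equation.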
compound,measurement,setting,value
C[C@@H](Cc1ccc(O)cc1)NC[C@@H](O)c1cc(O)cc(O)c1,Potency,CP194,inactive
same,Potency,CP315,inactive
same,outcome,JCK,inactive
C[C@@H]1O[C@@H](O[C@H]2C[C@@H](O)[C@@]3(CO)[C@H]4[C@H](O)C[C@]5(C)[C@@H](C6=CC(=O)OC6)CC[C@]5(O)[C@H]4CC[C@@]3(O)C2)[C@@H](O)[C@H](O)[C@H]1O,outcome,JCK,inactive
C=C[C@@H]1CN2CC[C@H]1C[C@H]2[C@H](O)c1ccnc2ccccc12,Potency,CP194,849 nM (active)
same,Potency,CP315,1200 nM (active)
CC(=O)c1c(O)c(C)c(O)c(Cc2c(O)c3c(c(C(=O)/C=C\c4ccccc4)c2O)OC(C)(C)C=C3)c1O,Potency,[1],2510 nM (active)
CCn1cnc2c(Nc3cccc(Cl)c3)nc(N[C@@H]3CCCC[C@H]3N)nc21,Potency,[1],2510 nM (active)
C(CCOCC1CO1)COCC1CO1 (configuration not stated),Potency,[2],inactive
same,Potency,[3],inactive
same,Potency,[4],inactive
same,outcome,[5],inactive
same,outcome,[6],inactive
same,Potency,[7],inactive
same,Potency,[8],inactive
same,Potency,[9],inactive
same,Potency,[10],inactive
same,Potency,[11],inactive
same,Potency,[12],inactive
same,Potency,[13],inactive
same,Potency,[14],inactive
same,Potency,[15],39800 nM (active)
same,Potency,[16],inactive
same,Potency,[17],inactive
CCCCCc1cc(O)cc(O)c1,Potency,[3],inactive
same,Potency,[4],inactive
same,outcome,[5],inactive
same,outcome,[6],inactive
same,Potency,[7],inactive
same,Potency,[8],inactive
same,Potency,[9],inactive
same,Potency,[10],inactive
same,Potency,[11],inactive
same,Potency,[12],inactive
same,Potency,[13],inactive
same,Potency,[14],inactive
same,Potency,[15],inactive
c1ccoc1,Potency,[2],inactive
same,Potency,[4],inactive
same,outcome,[5],inactive
same,outcome,[6],inactive
same,Potency,[7],inactive
same,Potency,[8],inactive
same,Potency,[9],inactive
same,Potency,[10],inactive
same,Potency,[11],inactive
same,Potency,[12],inactive
same,Potency,[13],inactive
same,Potency,[14],inactive
same,Potency,[15],inactive
same,Potency,[16],inactive
same,Potency,[17],inactive
